Screening data (PubChem)
Hits are enriched below; roughly 1.2% of the tested compounds scored in any of these assays.
ugtP null kill = kills S. aureus RN4220 lacking UgtP. growth inhibition, % (concentration not given with the values). 330,000 compounds, 0.54% hits. S. aureus RN4220 ugtP deletion, OD600 growth, 16 h; in the data active means growth inhibition above about 68%;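 further: plate controls were untreated wells for no effect and antibiotic for full effect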
PrP UTR inh = suppresses PrP 5' UTR mRNA reporter expression | cell-based PrP 5' UTR mRNA reporter, plate reader | inhibition, % (test concentration not listed) | 340,000 compounds, 0.35% hits | AID 488862; in the data active means inhibition above about 52%; further: 0 = median of the neutral control wells
TcdB inh = inhibitors of Clostridioides difficile toxin B glycohydrolase; P18177; TcdB glycohydrolase enzymatic assay, plate reader; inhibition, % at 9.99 µM; 350,000 compounds, 0.24% hits; AID 652162; in the data active means inhibition above about 10%
PfHsp40 rescue = restores yeast growth despite PfHsp40 toxicity; 340,000 compounds, 0.68% hits; growth rescue, % at 12.5 µM; S. cerevisiae expressing PfHsp40, growth rescue, ATP luminescence; in the data active means growth rescue above about 28%, passing the limit was not always enough; inconclusive means no clear call, values can overlap the other calls;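 further: yeast W303a lacking pdr1 and pdr3 grown in galactose medium; growth measured after three days at 30 °C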
Sa RN4220 lethal = S. aureus RN4220 growth inhibition; OD600, 16 h; inhibition, % (concentration not given with the values); 330,000 compounds, 0.33% hits; AID 1259311; in the data active means inhibition above about 85%;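 further: plate controls were untreated cells for no effect and reference antibiotic for full effect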
PrP UTR cherry = prion 5' UTR mRNA inhibition, cherry-pick retest; shares compounds with PrP UTR inh; cell-based prion protein 5' UTR reporter, plate reader; inhibition, % at 2.5 µM; 1,100 compounds, 48% hits; AID 504592; in the data active means inhibition above about 54%; inconclusive means no clear call, values can overlap the other calls
* hit, by the source's call.

Results for C[C@H](CO)N1C[C@H](C)[C@H](CN(C)S(=O)(=O)c2ccc(Cl)cc2)Oc2ccc(N(C)C)cc2C1=O ?
TcdB inh: -7

How did CN1C(=O)c2cc(NC(=O)c3ccc(F)c(F)c3)ccc2OC[C@@H]2O[C@@H](CC(=O)N[C@@H]3CCN(Cc4ccccc4)C3)CC[C@H]21 do in these assays?
TcdB inh: 0

What do the screens show for `Cc1ccc(S(=O)(=O)N(C)C[C@H]2Oc3c(NC(=O)c4cnccn4)cccc3C(=O)N([C@@H](C)CO)C[C@@H]2C)cc1`?
TcdB inh: 0

Results for CO[C@@H]1CN(C)C(=O)c2ccc(NC(=O)Nc3ccc(F)cc3)cc2OC[C@H](C)NC[C@H]1C ?
TcdB inh: -1

How did COc1ccc2c(c1OC)c(=O)n1c3ccc(OC(C)C(=O)NCCCN4CCOCC4)cc3c3ccnc2c31 (stereo not drawn) do in these assays?
ugtP null kill: 7; PrP UTR inh: 54*; PfHsp40 rescue: 0; Sa RN4220 lethal: 3; PrP UTR cherry: 8

How did C(=C\c1ccc2ccccc2n1)/c1ccccc1 do in these assays?
ugtP null kill: 17; PrP UTR inh: 58*; TcdB inh: 3; PfHsp40 rescue: 15; Sa RN4220 lethal: 3; PrP UTR cherry: 25

Results for O=C(O)c1cccc(COc2ccc3c(c2)CCC3)c1 ?
ugtP null kill: -2; PrP UTR inh: 82*; TcdB inh: -2; PfHsp40 rescue: 2; Sa RN4220 lethal: 11; PrP UTR cherry: 88*

How did O=c1[nH]c(=O)n(CCCc2ccccc2)cc1-c1ccccc1 do in these assays?
PrP UTR inh: 63*; TcdB inh: 2; PfHsp40 rescue: -1; PrP UTR cherry: -15

Results for Fc1ccc(-c2nnc(NC3=NCCCCC3)o2)cc1 ?
ugtP null kill: 5; PrP UTR inh: 78*; PfHsp40 rescue: 0; Sa RN4220 lethal: 0; PrP UTR cherry: 64*

What do the screens show for `COc1ccc(NC(=O)CCC2COc3ccccc3O2)c(OC)c1` (stereo not drawn)?
ugtP null kill: -4; PrP UTR inh: 11; PfHsp40 rescue: -1; Sa RN4220 lethal: 15

What do the screens show for `COc1ccc(NC(=O)N(C)C[C@@H]2OCCCC[C@@H](C)Oc3ccc(NC(=O)Nc4ccc(F)cc4)cc3C(=O)N([C@H](C)CO)C[C@@H]2C)cc1`?
TcdB inh: 0

How did CCOC(=O)C1C(OC(=O)c2ccccc2)CC2CCC1N2C (stereo not drawn) do in these assays?
PrP UTR inh: 70*; TcdB inh: 2; PfHsp40 rescue: -1; PrP UTR cherry: 1

Results for NC(=S)c1cn(C2OC(CO)C(O)C2O)c2ncnc(N)c12 (stereo not drawn) ?
ugtP null kill: -8; PrP UTR inh: 61*; TcdB inh: -1; PfHsp40 rescue: 0; Sa RN4220 lethal: 4; PrP UTR cherry: 83*

Results for Cc1cnc(NC(=O)COc2ccccc2Cl)s1 ?
ugtP null kill: 13; PrP UTR inh: 63*; PfHsp40 rescue: -1; Sa RN4220 lethal: 12; PrP UTR cherry: inconclusive

What do the screens show for `CC(=O)N1CCN(C(=O)c2cc(C)nc3ccccc23)CC1`?
ugtP null kill: 7; PrP UTR inh: -14; TcdB inh: -1; PfHsp40 rescue: 0; Sa RN4220 lethal: 4

Results for C[C@H](CO)N1C[C@H](C)[C@H](CN(C)S(=O)(=O)c2ccc(F)cc2)Oc2ccc(NC(=O)Nc3ccccc3)cc2C1=O ?
TcdB inh: -1

How did CC1CCN(c2ccc(-c3cccc(NC(=O)C(F)(F)F)c3)nn2)CC1 do in these assays?
PrP UTR inh: 83*; TcdB inh: 1; PfHsp40 rescue: -1; PrP UTR cherry: 86*

Results for C[C@H]1CN([C@@H](C)CO)C(=O)Cc2cc(NC(=O)NC3CCCCC3)ccc2O[C@@H]1CN(C)Cc1ccc(C(F)(F)F)cc1 ?
TcdB inh: 0

How did COC1CCCN(Cc2c(C(=O)N3CCc4ccccc4C3)nc3ccc(Cl)cn23)C1 (stereo not drawn) do in these assays?
ugtP null kill: 8; PrP UTR inh: -1; TcdB inh: 0; PfHsp40 rescue: 2; Sa RN4220 lethal: 4

Results for CC(C)C#Cc1ccc([C@H]2[C@@H](CO)N(C(=O)C3CC3)[C@H]2C#N)cc1 ?
TcdB inh: -2

Results for COC(=O)C12OCC34C(CC5C(C)=C(O)C(=O)CC5(C)C3C(O)C1O)OC(=O)C(OC(=O)/C=C(\C)C(C)C)C24 (stereo not drawn) ?
PrP UTR inh: 93*; TcdB inh: -7; PfHsp40 rescue: 3; PrP UTR cherry: 92*

What do the screens show for `CCN(CC)c1ccc(C(=C2C=CC(=[N+](CC)CC)C=C2)c2ccccc2)cc1`?
PrP UTR inh: 56*; TcdB inh: 7; PfHsp40 rescue: -1; PrP UTR cherry: 88*

What do the screens show for `COC(=O)c1oc2ccc(Br)cc2c1NC(=O)CCCN1C(=O)c2ccccc2C1=O`?
ugtP null kill: -5; PrP UTR inh: 57*; TcdB inh: 0; PfHsp40 rescue: 1; Sa RN4220 lethal: -2; PrP UTR cherry: -12

What do the screens show for `Cc1ccc(S(=O)(=O)NC2CCSC2=O)cc1C` (stereo not drawn)?
ugtP null kill: 11; PrP UTR inh: 75*; TcdB inh: 1; PfHsp40 rescue: -1; Sa RN4220 lethal: 5; PrP UTR cherry: -7

Results for COc1ccccc1NC(=O)c1oc2ccccc2c1NC(=O)c1cc(OC)c(OC)c(OC)c1 ?
ugtP null kill: -8; PrP UTR inh: 56*; TcdB inh: 0; PfHsp40 rescue: -1; Sa RN4220 lethal: 5; PrP UTR cherry: 84*

What do the screens show for `CCCn1c(=O)c(C(=O)NCCc2ccccc2)c(O)c2ccccc21`?
ugtP null kill: 1; PrP UTR inh: -15; TcdB inh: 0; PfHsp40 rescue: -1; Sa RN4220 lethal: 2

Results for Cc1ccc2nc(-c3ccccc3)cn2c1 ?
ugtP null kill: -4; PrP UTR inh: 87*; PfHsp40 rescue: -5; Sa RN4220 lethal: 10; PrP UTR cherry: 85*

How did Cc1[nH]nc2ccc(-c3cncc(OC[C@@H](N)Cc4c[nH]c5ccccc45)c3)cc12 do in these assays?
PrP UTR inh: 95*; PfHsp40 rescue: -1; PrP UTR cherry: 91*

Results for C=CCn1c(C)cc(C2=NNC(=NC(C)(C)C)SC2)c1C ?
PrP UTR inh: 65*; TcdB inh: 0; PfHsp40 rescue: -1; PrP UTR cherry: 66*

What do the screens show for `CC1CCCCC1=NNC(=S)Nc1cccnc1` (stereo not drawn)?
ugtP null kill: -5; Sa RN4220 lethal: -4

How did O=C(Nc1cccnc1)OC1CCCCC1 do in these assays?
ugtP null kill: 0; PrP UTR inh: 75*; TcdB inh: 1; PfHsp40 rescue: 1; Sa RN4220 lethal: 5; PrP UTR cherry: -36

What do the screens show for `CNC(=O)C[C@@H]1CC[C@H]2[C@H](COc3ccc(NS(=O)(=O)c4cccc(F)c4)cc3C(=O)N2C)O1`?
TcdB inh: 0
